# In the supplement of paper PMC6555819:
# Test system: RXRa DBDmut IVT, anti-RXR (DBD mutation: RXRa K156A/R161A, NR concentration 90 nM)
# Assay: PBM binding z-score (relative to random genomic background probes); higher = stronger binding; sequences stand for … in GC…GCGATTGACAGCGTAGAATGAAGG
# Procedure, shortened: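 Binding buffer was PBS pH 7.4 with 2% milk, 0.02% Triton X-100, 1 mM DTT, 0.2 mg/mL BSA and 0.4 mg/ml salmon testes DNA. In it, ligand-free nuclear receptor dimers were incubated 1 h on custom Agilent 4×180K protein-binding microarrays carrying double-stranded probes. Antibodies against each partner (one per run) detected binding, and z-scores were calculated against random background probes after regression normalization of scanned fluorescence.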
row,Sequence,PBM binding z-score
1,ATATGTAGGTTAGATGGGGTCATTCAGACTAGGC,2.39
2,AATACAGGGTCTCTAGGCCAGAGTAGGTACGAAT,-0.254
3,AGTCAAAGATCAGGACGAGGTAACGTAAAGCACG,-0.798
4,GATTGTAGATCAAGGTTAAGAAAGACTAAGCTAA,-0.224
5,TCTATTAGTTGAAGGGCAAGCGACGAGTCCGTTT,1.59
6,CCTTACGGCTCACTCCAGGTTATAGCATCGGAGT,0.487
7,CGTCCAGGGTCATAGGAGGTCAGTGAAGACAGAT,3.62
8,CCTTACGGGTCACTGACAGGTTACAGCATTTGGA,1.94
9,TAGCCTAGGTCATTGGGCCAGTTTAGTACGCATC,1.46
10,ATATGGAGGTTACATCCGGGTCATTCAGGCTATG,1.17
11,AGTCAGAGTTCAGGACGAGGTAACGTAAAGCACG,3.5
12,CAAACTAGGTAACAGAGGTCAAAGTCCGTGCGTA,2.34
13,GTACCAAGGTGAATAGGTCGTAGATGAGTAGGCG,-0.478
14,CCTACTGGGCCAAGGTGATTGATCAGTCAAAGCA,-1.43
15,ATATGTAGGTTAGCTGGGGTCACTCAGACTAGGC,1.52
16,AATACAGCGTCACTAGGCCAGAGTAGGTACGAAT,-0.271
17,CCTAGCAGGCCAATCTGGGTCACTCCAGGCTTGA,-0.206
18,GCATATAGGTAATACAAAGTGAAAGTCCGATTGT,0.278
19,AGAATGAGGTTATACGCAGATCAGGGAAGAAAGT,1.47
20,CCAGACAGGTGAGAAGGAAACTCAGCCTCGATTA,-0.203

row,Sequence,PBM binding z-score
1,GCAGACAGCTGAAACGCAGGTAACTCAGGGTGGC,-0.772
2,CGTCCAAGGTGATAGGAGGTCAGTGAAGACAGAT,0.227
3,TCTCGGAGGACGCGAAAGGTCAGAGCTCGACATC,0.446
4,CAAACTAGGTCACATAGGTCAAAGTCCGTGCGTA,2.56
5,ATCGAAAGGTCGAGATGAGTATAGAGAAAGGGAA,0.857
6,TAGCCTAGGTCATGCGGGCTAGTATAGTGTCGGC,0.197
7,CCTACTGGCCCATTCAGAGGTCATTGATCATATG,0.948
8,CATACAGGGTGAGCTAGGCCAGAGTAGGGACGGC,-1.01
9,AGAACGAGGGCACGCTGAATTGATAGCAGAGTAG,1.73
10,CCTCAGAGGACAACAGGAGGTCAGAGCTGCCAGA,1.36
11,CAGCCTAGGGCAGGGCCAGTATAGGAGGAACGTT,-1.36
12,TCATATAGGTAAAAGCTAGGTGAAAGTCCGATCT,1.44
13,CGGCCAAGGTCAGAGAGGTCAGTGAATGCCGAGT,3.44
14,GCTTACGGGTCAAGGGTTATAGCATGAATAGAAT,1.86
15,TCTCAGAGGACACGAAGGTCAGAGCTTTCCAGAG,1.38
16,TCGAGTAGGTTACCAATGGGGCCTTCAGCTTTCT,0.173
17,ATACCAAGATGATCGTGAGGTCGTTGATACTAAC,0.473
18,CCTTACGGGTCACTCCTGGTTATAGCATCGGAGT,1.26
19,GCTGCTAGGTCAGGTTCGTCAGCTAACGGGTACG,1.63
20,TCTGCCAGGTCAACGATGGTCAGCTAATCTGCTA,1.41
